Our source for the growth inhibition values is PubChem BioAssay (NCI).

About 79,000 compounds went through this panel and 15% of them were active in at least one assay; those are over-represented in the sample as a whole. A number with no mark means an inactive call. Activity calls are given as the source filed them. Cut-off read from the data, not from the text of the source: active = growth inhibition above about 70%; inactive = the rest.

A short description of assay [1]: NCI Yeast Anticancer Drug Screen. Data for the rad50 strain (AID 155).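 Note: 0% = growth of vehicle-only cultures of the same strain.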 Conditions: S. cerevisiae rad50 strain growth inhibition; at 50.0 µM; hits give high values. The method, boiled down: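 Cells are treated with compound, grown, and their growth is then scored against vehicle-only cultures of the same repair-deficient yeast strain.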
The nature of assay [2]: NCI Yeast Anticancer Drug Screen. Data for the mec2-1 strain (AID 157). Conditions: S. cerevisiae mec2-1 strain, at 50.0 µM, hits give high values. The gist of the method:
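Vehicle-treated cultures served as reference for growth inhibition of compound-exposed mec2-1 yeast.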

Assay [3] can be described thus: NCI Yeast Anticancer Drug Screen. Data for the sgs1 mgt1 strain (AID 161).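 Note: 0% = growth of cultures given vehicle only.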 Conditions: S. cerevisiae sgs1 mgt1 strain, at 50.0 µM, hits give high values. The method, boiled down:
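Read-out: growth inhibition vs vehicle controls. Cells: mutant yeast strain deficient in DNA damage repair.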

Assay [4] is described as follows: NCI Yeast Anticancer Drug Screen. Data for the cln2 rad14 strain (AID 165).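 Note: 0% = growth equal to vehicle treated cultures.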 The note with it: S. cerevisiae cln2 rad14 strain, at 50.0 µM, hits give high values. The gist of the method:
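Each compound was tested on cln2 rad14 yeast. Inhibition of growth was calculated against vehicle-exposed controls.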

The nature of assay [5]: NCI Yeast Anticancer Drug Screen. Data for the bub3 strain (AID 167). The note with it: S. cerevisiae bub3 mutant strain, at 50.0 µM, hits give high values. The gist of the method:
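Part of a panel of yeast mutants defective in DNA damage repair or cell cycle regulation. Each strain is grown with compound, and inhibition is calculated relative to solvent-treated cultures.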

Assay [6] can be described thus: NCI Yeast Anticancer Drug Screen. Data for the mlh1 rad18 strain (AID 175). The note with it: S. cerevisiae mlh1 rad18 strain growth inhibition; at 50.0 µM; hits give high values. The method, boiled down:
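Vehicle-treated cultures served as the reference for growth inhibition in a yeast strain carrying DNA damage repair alterations exposed to each compound.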

`Clc1cc(Cc2cc(Cl)c(Cl)c3c2OCOC3)c2c(c1Cl)COCO2`: the growth inhibition in assay [1] was -47.6%; in assay [2], -24.9%; in assay [3], -5%; in assay [4] it was -22.4%; in assay [5] it was -10.6%; in assay [6], -18.3%.
Take `CCN(CC)CCNc1ccc2ncn3c4ccc(OC)cc4c(=O)c1c23`: the growth inhibition in assay [1] was 4.35%; in assay [2] it was -1.9%; in assay [3], -34.9%; in assay [4] it was 18.6%; in assay [5] it was 20.9%; in assay [6], 34.2%.
Consider `CC(C)(C)C(=O)C(C(c1ccccc1)N1CCOCC1)N1CCOCC1` (stereo not given), for which the growth inhibition is 21.7% in assay [1]; -5.8% in assay [2]; -33.6% in assay [3]; -17% in assay [4]; 5.7% in assay [5]; -10.6% in assay [6].
Regarding `CN(Nc1ccnc(=O)[nH]1)c1ccccc1`, the growth inhibition was -35.9% in assay [1]; -11.2% in assay [2]; -11% in assay [3]; -23.6% in assay [4]; -2.7% in assay [5]; 8.8% in assay [6].
Take `O=S(=O)(Cc1ccccc1)CC(Br)CBr` (stereo not given): the growth inhibition in assay [1] was 82.9% (active); in assay [2], 97.2% (active); in assay [3] it was 96.1% (active); in assay [4], 27.4%; in assay [5], 95.2% (active); in assay [6], 97.2% (active).
As for `CCOc1c(N2CCOCC2)c(=O)c1=O`, the growth inhibition in assay [1] is 11.6%; in assay [2], -19.4%; in assay [3] it was 5.7%; in assay [4] it was 6.65%; in assay [5], 30.9%; in assay [6], 5.95%.
`CNC(=O)Nc1nnnc2ccccc12`: the growth inhibition is 10.1% in assay [1]; 1.45% in assay [2]; -4.05% in assay [3]; -10.6% in assay [4]; -0.15% in assay [5]; 13.9% in assay [6].
Regarding `COc1cc(CC(=O)c2ccc3c(c2)OCO3)cc(OC)c1OC`, the growth inhibition in assay [1] is -9.95%; in assay [2], -5.15%; in assay [3] it was -8.95%; in assay [4], -15.5%; in assay [5], 4.75%; in assay [6] it was -25.3%.
As for `O=C1c2cc(O)c(O)cc2C(=O)c2cc3c(cc21)OCO3`, the growth inhibition was -38.2% in assay [1]; -5.55% in assay [2]; 1.4% in assay [3]; -11.6% in assay [4]; -8.3% in assay [5]; -15.9% in assay [6].
For `COc1c(F)c(F)c(/C(O)=C\c2nc3ccccc3[nH]c2=O)c(F)c1F`, the growth inhibition in assay [1] is -19.6%; in assay [2], -22.9%; in assay [3], -17.4%; in assay [4], 13.6%; in assay [5], -2.05%; in assay [6], -11.3%.
Consider `CCCCCCC1OCC(CC)(CC)CO1`, for which the growth inhibition in assay [1] was 11.8%; in assay [2] it was -12.4%; in assay [3] it was -18.9%; in assay [4], -26.5%; in assay [5], -15.6%; in assay [6], 26.4%.
Turning to `OCc1ccccc1CO`, the growth inhibition is -19.6% in assay [1]; -15% in assay [2]; -9.25% in assay [3]; 13.3% in assay [4]; -3.75% in assay [5]; 3.15% in assay [6].
For `O=C(NCCCN1CC2CCCC2C1)C(c1ccccc1)c1ccccc1` (stereo not given), the growth inhibition in assay [1] was -22.9%; in assay [2], -2.55%; in assay [3], -41.8%; in assay [4], -5.3%; in assay [5], -10.7%; in assay [6], -24.3%.
On to `CC(C)C1OC2OCCCC2C(C(C)C)O1` (stereo not given), for which the growth inhibition is 17.2% in assay [1]; -5.85% in assay [2]; 8.15% in assay [3]; -11.9% in assay [4]; -22.1% in assay [5]; 11% in assay [6].
For the molecule `CCCNC(=O)CCC(=O)NS(=O)(=O)c1ccc(Cl)cc1`, the growth inhibition was -14.4% in assay [1]; -3.05% in assay [2]; 16.5% in assay [3]; -16.4% in assay [4]; 16.1% in assay [5]; 7.15% in assay [6].
Take `COc1cccc(/C=C(\C#N)C(=O)c2ccccc2)c1`: the growth inhibition in assay [1] was 4.4%; in assay [2], 19.6%; in assay [3], 11.2%; in assay [4] it was 19.6%; in assay [5], 13.9%; in assay [6] it was 19%.
Take `NC(=O)CC(N)C(=O)OCc1ccc([N+](=O)[O-])cc1` (stereo not given): the growth inhibition in assay [1] was -12.7%; in assay [2] it was 0%; in assay [3], -3.45%; in assay [4] it was -11.2%; in assay [5] it was -5.95%; in assay [6], -11.3%.
As for `C=CSC(=S)Sc1ccccc1`, the growth inhibition was 25.6% in assay [1]; 28.4% in assay [2]; -1.15% in assay [3]; 3.45% in assay [4]; 19% in assay [5]; 12.9% in assay [6].
With `CN(C)c1ccc(/C=C/c2ccnc3ccc(Br)cc23)cc1`, the growth inhibition in assay [1] was 26.9%; in assay [2], 14.9%; in assay [3], 27.4%; in assay [4], 14.9%; in assay [5], 8.1%; in assay [6], 9.35%.
Consider `CCCN(CCC)C(=O)c1ccc(C(C)C)cc1`, for which the growth inhibition in assay [1] was 11.2%; in assay [2], 7.05%; in assay [3], 19.1%; in assay [4] it was -6.8%; in assay [5] it was 9.7%; in assay [6], 9.7%.
